PubChem BioAssay AID2061166 (Soto Lab, Mitchell Center for Alzheimers Disease and …, 2025)
The source made the active and inactive calls.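 How the source made its calls: active means mean tau seeding fluorescence area under 1% of vehicle, meaning inhibition above a set limit; inactive means the rest.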

These compounds were tested against Microtubule-associated protein tau (Homo sapiens) (UniProt P10636) (assay: inhibitors of seeded tau aggregation, primary screen, biochemical, seed amplification, ThT fluorescence (AID 2061166)). Conditions: Recombinant tau seeded by AD brain, ThT fluorescence AUC; at 100 µM; active compounds read high.
Chain of Microtubule-associated protein tau (Homo sapiens) (P10636 whole entry, looked up): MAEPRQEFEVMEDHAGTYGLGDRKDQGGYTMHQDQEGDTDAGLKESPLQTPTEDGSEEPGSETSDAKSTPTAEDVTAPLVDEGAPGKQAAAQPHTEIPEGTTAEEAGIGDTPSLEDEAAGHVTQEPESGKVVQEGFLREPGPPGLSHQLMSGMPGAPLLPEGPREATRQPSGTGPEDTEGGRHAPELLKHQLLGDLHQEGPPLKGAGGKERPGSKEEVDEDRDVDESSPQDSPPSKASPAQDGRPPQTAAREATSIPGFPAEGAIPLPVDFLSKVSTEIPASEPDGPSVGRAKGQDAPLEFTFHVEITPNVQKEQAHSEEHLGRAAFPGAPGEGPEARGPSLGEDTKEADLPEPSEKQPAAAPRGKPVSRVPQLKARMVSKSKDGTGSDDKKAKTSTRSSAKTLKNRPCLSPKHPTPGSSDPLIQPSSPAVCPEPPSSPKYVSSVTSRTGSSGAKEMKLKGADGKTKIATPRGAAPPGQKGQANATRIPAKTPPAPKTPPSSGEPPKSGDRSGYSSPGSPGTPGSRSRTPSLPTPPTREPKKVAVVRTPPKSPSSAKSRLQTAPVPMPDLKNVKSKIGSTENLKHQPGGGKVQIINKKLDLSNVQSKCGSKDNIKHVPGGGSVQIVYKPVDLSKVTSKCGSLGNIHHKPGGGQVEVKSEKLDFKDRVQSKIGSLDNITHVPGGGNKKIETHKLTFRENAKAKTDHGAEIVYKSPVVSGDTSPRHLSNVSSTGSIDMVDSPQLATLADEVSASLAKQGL

Structure (SMILES)	inhibition
CN(C)c1ccc(C=CC=O)cc1	37.8% (inactive)
CCC1(O)C(=O)OCc2c1cc1n(c2=O)Cc2cc3c(CN(C)C)c(O)ccc3nc2-1 (stereo unspecified)	91.5% (inactive)
COc1ccc(Cc2cnc(N)nc2N)cc1OC	37.1% (inactive)
O=C(c1cc(O)c(O)c(O)c1)c1ccc(O)c(O)c1O	97.9% (inactive)
CC(=O)Oc1cc(C(F)(F)F)ccc1C(=O)O	27% (inactive)
CC(=O)c1c(O)c(C)c(O)c2c1OC1=CC(=O)C(C(C)=O)C(=O)C12C (stereo unspecified)	21.4% (inactive)
CC(C)(C)c1cc(C(C)(C)C)c(NC(=O)c2c[nH]c3ccccc3c2=O)cc1O	-88.7% (inactive)
COc1cc(C(=O)NCc2ccc(OCCN(C)C)cc2)cc(OC)c1OC	10.7% (inactive)
CCc1c2c(nc3ccc(OC(=O)N4CCC(N5CCCCC5)CC4)cc13)-c1cc3c(c(=O)n1C2)COC(=O)C3(O)CC (stereo unspecified)	46.1% (inactive)
CCc1nc(N)nc(N)c1-c1ccc(Cl)cc1	-7.97% (inactive)
C#CCC(Cc1cnc2nc(N)nc(N)c2n1)c1ccc(C(=O)NC(CCC(=O)O)C(=O)O)cc1 (stereo unspecified)	-3.35% (inactive)
Oc1ccc(/C=C/c2cc(O)cc(O)c2)cc1	16.9% (inactive)
Nc1ccccc1NC(=O)c1ccc(CNC(=O)OCc2cccnc2)cc1	-34.7% (inactive)
O=C(O)c1cc(-c2ccccc2)nc2ccccc12	3.74% (inactive)
CCN(CC)C(=S)SSC(=S)N(CC)CC	-17.5% (inactive)
CN(C)CCCN1c2ccccc2Sc2ccc(Cl)cc21	25.9% (inactive)
